Bioassay records from PubChem BioAssay.
An excerpt weighted towards active compounds, which were near 1.3% of everything screened.
PKA-R2B act = PKA-R2B complex activation | P22694+P31323 | activation, % at 11.4 µM | 0.079% of 340,000 active | PKA-R2B holoenzyme dissociation, Cy5-IP20 fluorescence polarization; R2B truncated from residue 108, S112A mutant; 0% DMSO only, 100% 113 µM cGMP;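 active means activation above a cutoff set at the mean over all compounds plus 3 SD, cut at about 18% in these data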;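 further: higher means more holoenzyme dissociation and a rise in polarization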
Target sequence (P31323 whole entry, looked up, other chains not shown, the tested form may be a part): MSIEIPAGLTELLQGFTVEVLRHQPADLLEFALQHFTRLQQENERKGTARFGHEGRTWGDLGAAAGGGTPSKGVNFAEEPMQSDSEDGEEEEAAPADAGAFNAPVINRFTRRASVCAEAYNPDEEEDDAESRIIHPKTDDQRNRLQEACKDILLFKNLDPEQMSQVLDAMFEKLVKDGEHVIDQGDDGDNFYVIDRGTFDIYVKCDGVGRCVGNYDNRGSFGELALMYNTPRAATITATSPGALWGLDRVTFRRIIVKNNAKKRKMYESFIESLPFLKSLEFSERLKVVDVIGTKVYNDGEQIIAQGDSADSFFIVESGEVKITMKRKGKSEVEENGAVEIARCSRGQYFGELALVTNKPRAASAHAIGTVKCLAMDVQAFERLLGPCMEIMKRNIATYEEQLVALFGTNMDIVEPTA
Rpn11 inh = Rpn11 (human) deubiquitinase inhibition | human 26S proteasome, Ub4-pepOG fluorescence polarization; 20S core pre-blocked with epoxomicin | O00487 | calls only at 20 µM | 0.59% of 360,000 active;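 active means inhibition at 20 µM, scaled to each plate's controls, above about 33%, limit read from the data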
PKA-R1A act = activates the PKA-R1A holoenzyme complex; 0.083% of 340,000 active; activation, % at 11.4 µM; PKA-R1A dissociation, Cy5-IP20 fluorescence polarization; scaled: DMSO 0%, 113 µM cGMP 100%; P00514+P68181;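 active means percent activation above the mean of all tested compounds plus 3 SD, cut at about 19% in these data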;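 further: higher means more PKAc released from R1A so a rise in polarization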
Neddylation inh = inhibitors of human cullin neddylation; AID 651699; TR-FRET cullin neddylation, biochemical; P61081+Q13564; 0.58% of 360,000 active; inhibition, % at 25 µM; in the data active means inhibition above about 36%
Rpn11 inh conf = confirmation of human proteasome Rpn11 inhibitors; AID 602318; inhibition, % at 20 µM; purified human 26S proteasome, Ub4-pepOG fluorescence polarization; proteasome pretreated with epoxomicin; 29% of 1,900 active; shares compounds with Rpn11 inh
MMP-2 inh = counter-screen for RPN11 inhibitors: inhibition of human MMP-2. shares compounds with Rpn11 inh. recombinant MMP-2, FRET peptide cleavage fluorescence. inhibition, % at 20 µM. 4% of 1,900 active;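 further: human MMP-2 activated beforehand with APMA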
Thrombin inh = thrombin (bovine) inhibition counter-screen. bovine thrombin cleavage of Ub4-pepOG, fluorescence polarization. AID 602333. shares compounds with Rpn11 inh. 13% of 1,900 active. inhibition, % at 20 µM;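 active means mean inhibition at least 40% at 20 µM, or signal 3 deviations below plate average, so some actives read negative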;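 further: plate controls were thrombin with DMSO for no effect and buffer wells lacking thrombin for full effect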
Starred values were filed as active, the others as inactive; i = inactive; nt = not tested or not shown; + = active, no number; ! = not active in a repeat. Unless noted, no stated cut-off is given here; in the data, active means inhibition above about 40%; inactive means the rest.

SMILES	PKA-R2B act	Rpn11 inh	PKA-R1A act	Neddylation inh	Rpn11 inh conf	MMP-2 inh	Thrombin inh
Cc1ccc(NS(=O)(=O)c2ccc3c(c2)NC(=O)CCS3)c(C)c1	5.9	i	-9.8	-1.0	nt	nt	nt
COC(=O)Cc1ccc(NC(=O)c2ccc(Br)o2)cc1	-12.1	i	1.1	12.0	nt	nt	nt
O=C(NC(=S)Nc1ccc2oc(=O)ccc2c1)c1cc2ccccc2o1	-5.5	+	8.1	-3.5	0.9	23.7	3.0
CCN=c1scc(-c2ccc3c(c2)NC(=O)CO3)n1N=C1CCCC1	-13.0	+!	9.4	-5.1	18.3	-36.6	20.4
COc1ccc(NC(=O)CSc2nnnn2-c2ccc(OC)cc2)cc1	-5.6	i	-4.4	-5.7	nt	nt	nt
O=C(NN1C(=O)/C(=C/C=C/c2ccco2)SC1=S)c1ccccc1O	-0.6	+	-7.1	6.2	100.3*	58.1*	60.2*
O=C(c1cn(-c2ccccc2)nc1-c1cccnc1)N1CCCC(C(F)(F)F)C1 (stereo not drawn)	12.9	i	5.4	6.2	nt	nt	nt
CCCCn1c(N)c(N(CC(C)C)C(=O)CCCn2c(=O)oc3ccccc32)c(=O)[nH]c1=O	2.6	i	-0.8	6.7	nt	nt	nt
COc1ccc(N(CC(=O)NCc2ccc3c(c2)OCO3)S(=O)(=O)c2ccccc2[N+](=O)[O-])c(OC)c1	-8.5	+	-4.7	-6.8	-12.3	-19.3	-7.2
COC(=O)c1c(NC(=O)c2ccc(S(=O)(=O)N3CC(C)OC(C)C3)cc2)sc2c1CCN(C)C2 (stereo not drawn)	3.4	+	5.4	-0.8	92.7*	-50.0	35.4
N#C/C(=C\c1ccc(Cl)cc1)C(=O)Nc1cccnc1	15.1	+	7.0	-9.6	-8.1	-34.0	-7.4
Cn1c(=O)oc2cc(S(=O)(=O)NC3CCCCC3)ccc21	5.9	i	-2.9	-4.0	nt	nt	nt
N/C(=N\c1nc2c(c(=O)[nH]1)CCC2)Nc1cccc2ccccc12	-0.9	+	-9.4	1.7	47.3*	-5.9	6.1
CCCCC(=O)N/N=C(/C)C1=C(C)C(C)(C)OC1=O	5.5	i	0.8	0.3	nt	nt	nt
COc1cc2c(cc1OC)C(C)N(CC(=O)Nc1ccc(S(=O)(=O)N3CCCC3)cc1)CC2 (stereo not drawn)	2.9	+	-4.7	nt	-8.2	-20.1	-8.8
Cc1ccc(NC(=O)C2CCN(S(=O)(=O)c3ccc4c(c3)NC(=O)C(C)S4)CC2)cc1Cl (stereo not drawn)	5.5	+	-6.2	-6.7	44.5*	0.7	34.9
O=C(O)c1ccc(/C=N/n2cc(-c3ccccc3)[nH]c2=S)cc1	-2.7	i	-5.3	-5.7	nt	nt	nt
COc1ccc(-c2ccc(OC)c([C@H]3[C@H]4C=CC[C@@H](C)[C@@H]4C(=O)N3Cc3ccccc3)c2)cc1C	-11.3	i	-11.6	-0.2	nt	nt	nt
COc1cc(/C=C/c2cc(C(F)(F)F)[nH]c(=O)n2)cc(OC)c1OC	1.1	i	2.9	14.7	nt	nt	nt
CCOc1ccc(N(C(C)C(=O)N2CCOCC2)S(C)(=O)=O)cc1 (stereo not drawn)	-5.3	i	-8.6	-7.2	nt	nt	nt
CCn1cc(C(=O)O)c(=O)c2cc(F)c(N/N=C/c3ccccc3[N+](=O)[O-])cc21	9.7	+	-16.8	-16.3	-15.1	11.1	-13.9
CCOc1ccccc1CNC(=O)CN1C(=O)CSc2ccc(S(=O)(=O)N3CCOCC3)cc21	3.0	i	0.0	-1.8	nt	nt	nt
C#CCOCCOCCOCCNc1nc(N2CCOCC2)nc(N2CCN(C(=O)[C@H](Cc3cc4ccccc4[nH]3)n3cc([C@@H](N)CC(C)C)nn3)CC2)n1	-9.1	i	7.0	-12.2	nt	nt	nt
Cc1ccc(N=Nc2c(O)[nH]c(=O)[nH]c2=O)cc1S(=O)(=O)Nc1ccc(Br)cc1	-13.8	+	-4.9	-30.2	107.7*	-10.7	71.6*
CCn1nc(NC(=O)c2ccncc2)c2cc3cccc(C)c3nc21	7.5	i	2.0	4.0	nt	nt	nt
SMILES	PKA-R2B act	Rpn11 inh	PKA-R1A act	Neddylation inh	Rpn11 inh conf	MMP-2 inh	Thrombin inh
O=C(NCCCN1CCCCCC1)c1ccc(CS(=O)(=O)Cc2ccccc2F)o1	0.1	+	-2.6	15.3	74.8*	-436.4	2.7
Cc1nnc(SCC(=O)c2ccc(C(C)C)cc2)s1	-3.2	i	-0.9	-4.5	nt	nt	nt
CCOc1ccc2nc(NC(=O)CN3CCN(CC)CC3)sc2c1	1.3	i	7.1	11.2	nt	nt	nt
CN(C)CCCNc1nc2cc(-c3ccc4c(ccn4C)c3)sc2c(=O)n1C	nt	+	nt	-351.8	17.8	6.9	-15.0
Nc1ccc(/C=C/C(=O)c2ccco2)cc1	6.8	+	-0.3	11.1	76.7*	-30.8	66.7*
CN(CC(=O)Nc1ccccc1Cl)C(=O)CN1C(=O)C2CC=CCC2C1=O (stereo not drawn)	0.5	i	7.6	-15.3	nt	nt	nt
COc1cc2ccc(C(C)=NNC(N)=S)cc2cc1OC	-4.0	+	3.8	-18.4	-9.9	2.8	-13.0
COc1ccc2c(C)cc(SCC#N)nc2c1	1.2	+	-8.8	-8.4	36.6	-63.7	18.8
O=C(c1ccc(NS(=O)(=O)c2cccc(F)c2)cc1)N1CCCCC1	-1.3	i	7.4	7.7	nt	nt	nt
C[C@@H](NC(=O)/C(C#N)=C/c1ccc(O)c(O)c1)c1ccccc1	8.8	i	-8.4	-5.1	nt	nt	nt
COc1cc2cc(-c3ccc(O)cc3O)nc(C)c2cc1OC	-11.7	i	14.5	-19.2	nt	nt	nt
O=C(Nc1ccc(-c2nc3ccccc3s2)c(O)c1)C1=COCCO1	-13.9	+	1.5	4.5	43.2*	38.5	-19.6
Cc1ccc(N=C2NC(=O)/C(=C/c3cccs3)S2)cc1C	-14.3	+	-4.8	-16.2	63.6*	3.5	-0.3
COc1ccc(C2C(C#N)=C(N)Oc3cc(C)n(Cc4ccco4)c(=O)c32)cc1 (stereo not drawn)	-2.9	+	5.7	-16.4	23.4	-23.3	5.6
Cc1cc(Nc2ccc(Cl)cc2)n(-c2ccccc2)n1	-1.2	i	-1.9	7.5	nt	nt	nt
O=C1CCNc2cc3ccccc3cc21	-6.9	i	-3.2	nt	nt	nt	nt
Cn1c(=O)oc2cc(S(=O)(=O)Nc3cccc4c3CCCC4)ccc21	-6.1	+	2.9	-7.2	37.7	19.9	24.3
O=C(O)c1ccc(-c2nc(-c3ccccc3)c(-c3ccccc3)[nH]2)cc1	-9.9	i	-5.8	nt	nt	nt	nt
CN(C)c1ccc(N=Cc2nc(-c3ccccc3)oc2OC(=O)c2ccccc2)cc1	-6.6	+	-13.9	-0.7	48.6*	-0.2	+
COC(=O)c1ccc(C23CC4(C2)[C@H](CN(Cc2cccnc2)[C@@H]4c2ccccc2)C3c2ccccc2)cc1 (stereo partly drawn)	-0.2	+	-4.4	-26.6	23.7	2.1	19.7
CN(C(=O)c1cccc(S(=O)(=O)N2CCCC2)c1)C1CCCCC1	-6.6	i	-10.8	2.8	nt	nt	nt
COc1ccc(CCNC(=O)Cn2ccc3c(OC)cccc3c2=O)cc1OC	-0.6	i	-11.0	1.0	nt	nt	nt
CCOC(=O)c1sc2nc3c(SCCC#N)cc(C(=O)c4cc(F)ccc4O)cn3c(=O)c2c1C	-0.7	+	0.7	16.3	24.6	4.8	16.3
